# Shown are actives, neighbours in structure and some others; about 2.7% of the full set was active somewhere.
# Nrf2 block: Nrf2 qHTS screen for inhibitors; A549 ARE-Fluc reporter, luciferase luminescence, 18-24 h; Potency, µM (doses to about 46 µM), inactives show at the top dose activity change, negative = inhibition, actives largely listed as inhibitors; hit rate 2.1% among 360,000; AID 504444, 2011; further: potency means the concentration at half of the fitted maximal effect; on the % scale 0 is the no-effect control and ±100 the full control effect; nearly all actives have a fitted effect of over 60% in size
#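 A549 ARE_Fluc cells (5000/well, 5% FBS OPTI-MEM) pre-incubated 2 h, then treated with compounds 18-24 h at 37C/5% CO2 in concentration-response. CellTiter-Fluor viability read first; BugLite luciferase luminescence after 15 min at room temperature gives Nrf2 activity.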
# ERG Ets-DNA blk: qHTS for Small Molecule Inhibitors of the ERG Ets/DNA interaction; Transcriptional regulator ERG (Homo sapiens), P11308; fluorescence polarization, His-ERG Ets domain / labelled DNA; Potency, µM (highest dose often 76.9 µM), for the others: top-dose FP activity, negative = inhibition, hits mostly inhibitors; hit rate 0.028% among 370,000; active means well fitted inhibition curve with a large enough effect in the polarisation, with a control signal flat; inconclusive means small, poorly fitted or top-dose-only effect, or effect the other way, or a change in a side signal; inactive means no such curve, though single readings can be large or run the other way; the % refers to the polarisation;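 further: polarization taken with two DNA probes labelled with fluorescein and Texas red; potency means the concentration at half of the fitted maximal effect; % of control where 0% means no effect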
#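 His-tagged ERG Ets domain (1 uM in the protein solution; 300mM KCl, 50mM Tris-HCl, 1mM EDTA, 1mM DTT, pH 7.5) received compound, then a probe mix of 5 nM fluorescein-DNA and 100nM Texas-615-DNA. Fluorescence polarization was read for both dyes.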
# LDHA block: qHTS assay for inhibitors of human lactate dehydrogenase; hit rate 0.15% among 480,000; L-lactate dehydrogenase A chain (Homo sapiens), P00338; activity change, % (values are at about 110 or 230 µM); purified LDHA, NADH/diaphorase-resazurin fluorescence; active compounds read low; AID 1347041, 2019; in the data active means activity change below about -30%; inconclusive means mostly about -25% to -30%;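 further: plate controls were DMSO wells for no effect and wells without enzyme for full effect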
#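 Human LDH5 (2 nM) was incubated with 0.06 mM NADH and 0.2 mM pyruvate for 5 min at room temperature in Tris pH 7.4. Remaining NADH was coupled through diaphorase/resazurin, and resorufin fluorescence was read at 0 and 20 min.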
# A549 viability: Nrf2 qHTS screen for inhibitors: counterscreen for cytotoxicity. AID 504648, 2011. A549 ARE-Fluc cells, CellTiter-Fluor viability, 18-24 h. Potency, µM (doses to about 46 µM), inactives show top-dose activity change, negative = cytotoxicity, usual class: inhibitors. hit rate 0.16% among 390,000; further: potency means the concentration at half of the fitted maximal effect; on the % scale 0 is the no-effect control and ±100 the full control effect
#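 A549 ARE-Fluc cells in 5% FBS OPTI-MEM, 5000 cells/well, rested 2 h then exposed to compounds in concentration-response for 18-24 h at 37 °C. Viability by CellTiter-Fluor fluorescence (Ex 405/Em 525) after 30 min; luciferase luminescence (BugLite, 15 min, RT) read afterwards.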
# 12-LOX inh: Primary qHTS assay for inhibitors of human arachidonate 12S-lipoxygenase (ALOX12): Round 2. Polyunsaturated fatty acid lipoxygenase ALOX12 (Homo sapiens), P18054. purified 12hLO, xylenol orange hydroperoxide absorbance. Potency, µM (series often up to 108 µM), for the others: at the top dose activity change, negative = inhibition, most hits filed as inhibitors. hit rate 1.1% among 580,000; further: potency means the concentration at half of the fitted maximal effect; on the % scale 0 is the no-effect control and ±100 the full control effect
# Target sequence (P18054 whole entry, looked up): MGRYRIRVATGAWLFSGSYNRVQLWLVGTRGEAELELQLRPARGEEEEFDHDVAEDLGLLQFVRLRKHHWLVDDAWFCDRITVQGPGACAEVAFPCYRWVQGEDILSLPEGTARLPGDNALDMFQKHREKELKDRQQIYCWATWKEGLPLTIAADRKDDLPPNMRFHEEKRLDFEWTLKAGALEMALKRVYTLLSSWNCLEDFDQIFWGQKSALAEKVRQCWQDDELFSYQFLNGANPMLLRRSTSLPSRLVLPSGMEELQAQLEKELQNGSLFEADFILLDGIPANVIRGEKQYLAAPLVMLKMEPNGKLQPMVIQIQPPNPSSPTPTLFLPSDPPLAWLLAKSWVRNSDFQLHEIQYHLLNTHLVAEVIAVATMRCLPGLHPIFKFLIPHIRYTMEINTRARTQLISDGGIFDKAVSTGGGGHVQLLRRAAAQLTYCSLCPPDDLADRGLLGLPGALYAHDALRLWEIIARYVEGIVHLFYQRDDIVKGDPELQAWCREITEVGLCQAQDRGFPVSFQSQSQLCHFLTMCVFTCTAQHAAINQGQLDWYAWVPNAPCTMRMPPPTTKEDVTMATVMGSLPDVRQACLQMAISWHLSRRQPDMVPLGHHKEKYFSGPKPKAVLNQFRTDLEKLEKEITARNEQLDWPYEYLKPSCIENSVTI
#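 Hydroperoxide product was detected by ferrous iron/xylenol orange as the 573 to 405 nm absorbance ratio. Arachidonic acid at 40 uM (final) was turned over for 30 min at room temperature by 150 nM human 12hLO, pH 7.0 Hepes buffer, after 15 min compound preincubation.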
# Nrf2 activator: qHTS of Nrf2 Activators. AREc32 ARE-luciferase reporter (MCF7-derived line), luminescence, 24 h. Potency, µM (doses to about 46.1 µM), without a hit: top-dose activation, actives largely listed as activators. hit rate 0.31% among 410,000; further: potency means the concentration at half of the fitted maximal effect; % of control where 0% means no effect; nearly all actives have a fitted effect of over 65% in size
#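 Nrf2 activation is followed as ARE-luciferase induction in the AREc32 line after one day of compound treatment; luminescence is read with Steady-Glo.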
# Starred values were filed as active, the others as inactive; ? = inconclusive; . = no result given; [ ] = dose if it differs, or a comment. Unless noted, the call rests on the fitted dose curve; in most records, active means well fitted curve in the direction sought with a large enough effect; inconclusive means small, poorly fitted or top-dose-only effect, or another doubt; inactive means no such curve, though single readings can be large; an effect the other way counts as inactive or inconclusive.
SMILES,Nrf2 block,ERG Ets-DNA blk,LDHA block,A549 viability,12-LOX inh,Nrf2 activator
Cc1ccc(Cl)cc1N1CCN(CC(O)COCc2ccco2)CC1 (stereo not given),-8.1%,7.1%,-15.2,-0.9%,10µM*,3.6%
CCOC(=O)c1cccc(NC(=O)NCc2c(-n3cccc3)sc3c2CCN(CC)C3)c1,.,.,4.4,.,?,.
Cc1cc(F)cc(CC(=O)O)c1,.,.,-1.3,.,?,.
C=CCOc1cccc(C2C(C(=O)c3ccco3)=C(O)C(=O)N2Cc2ccco2)c1 (stereo not given),1.8%,10.5%,4.3,-0.6%,44.7µM*,0.3%
O=C1NC(=Nc2ccc3ccccc3c2)S/C1=C/c1ccco1,18.4%,3.3%,-3.6,1.1%,31.6µM*,?
O=C(O)C(c1c[nH]c2cc(Cl)ccc12)N1CCN(c2ncc(Br)cn2)CC1 (stereo not given),.,.,-1.6,.,?,.
O=C1c2ccccc2NC(c2ccc(Cl)cc2Cl)N1O (stereo not given),?,0.4%,0.6,-2.8%,10µM*,-0.8%
CS(=O)(=O)c1nc(S(=O)(=O)c2ccc(Cl)cc2)c(N2CCC(O)CC2)s1,?,1.3%,-4.2,1.4%,0.6%,?
S=C(NCCSc1ccc(Cl)cc1)Nc1ccccc1Cl,.,.,5.6,.,?,.
O=C(COC(=O)c1cnccn1)Nc1ncc(C(F)(F)F)cc1Cl,1.5%,7.1%,-0.7,-4.0%,5.01µM*,0.6%
O=C1OC(CN(Cc2ccccc2)Cc2ccccc2)CN1N=Cc1ccc([N+](=O)[O-])o1 (stereo not given),-2.4%,0.9%,-2.7,8.1%,12.6µM*,6.6%
CN(C)S(=O)(=O)N(CC(=O)N1CCN(c2cccc(Cl)c2)CC1)c1ccc(F)cc1,.,.,6.8,.,?,.
O=C(O)c1ccc(N/N=C/c2ccnc3ccccc23)cc1,-12.2%,16.5%,-36.6*,?,13.2%,-0.2%
CC(C)CS(=O)(=O)CCC(=O)O,.,.,-4.4,.,-11.8%,.
COc1cc2c(cc1OC)CN(C(=O)c1ccc([N+](=O)[O-])o1)CC2,1.2%,-17.4%,8.3,?,0.0%,12.6µM*
O=C(CSc1nnc(Cc2cccs2)n1C1CC1)c1c[nH]c(C(=O)N2CCCC2)c1,.,.,2.3,.,1.4%,.
Cc1ccc(C(=O)N/N=C\c2ccc(Br)o2)o1,-11.1%,.,-6.6,6.2%,-3.5%,6.3%
COc1cc(NC(=O)CSc2cc(=O)n(C)c3ccccc23)cc(OC)c1OC,20.6µM*,8.9%,-11.3,-10.8%,-20.3%,-1.0%
O=C(NC1CCCc2c1[nH]c1ccccc21)c1cccs1 (stereo not given),.,.,.,.,44.7µM*,.
CCc1nc(N(CC)CC)c2oc3ccccc3c2n1,-0.1%,-5.6%,-7.1,2.5%,?,-0.5%
Cc1cccc(N=C2NC(=O)/C(=C/C=C/c3ccco3)S2)c1,-2.9%,16.2%,1.9,-17.1%,44.7µM*,?
CC(=O)c1cccc(NC(=O)CN2C(=O)NC(c3ccc(C)cc3)C3=C2COC3=O)c1 (stereo not given),.,.,.,.,34.5%,.
CC1Oc2ccc(NS(=O)(=O)c3cccc(Cl)c3)cc2CN(Cc2ccccc2Cl)C1=O (stereo not given),.,.,.,.,-14.3%,.
CC1CCC2(CC1)NC(=O)N(NC(=O)CCCc1c[nH]c3ccccc13)C2=O (stereo not given),.,.,6.3,.,?,.
Cc1ccc(C)c(N2CCN(C(=O)c3ccccc3NC(=O)Cn3c(C)cc(C)c(C#N)c3=O)CC2)c1,.,.,-7.1,.,-20.0%,.
SMILES,Nrf2 block,ERG Ets-DNA blk,LDHA block,A549 viability,12-LOX inh,Nrf2 activator
Oc1ccc(/C=C/c2cc(-c3ccccc3)cc(-c3ccccc3)[o+]2)cc1,.,.,10.3,.,?,.
COc1ccccc1CN1CCC2(CC1)OC(=O)N(Cc1ccccc1)C2(C)c1ccccc1 (stereo not given),.,.,.,.,-9.1%,.
C[C@]12c3[nH]c4cc(-c5ccco5)ccc4c3CCN1C(=O)[C@@H](CC(=O)NCC13CC4CC(CC(C4)C1)C3)C[C@@H]2C(=O)N1CCOCC1,23.1µM*,0.6%,-5.0,?,?,-1.0%
Cc1nc(SCC(=O)Nc2ccc(C#N)cc2)n(CC(C)C)c1C,.,.,-1.5,.,-3.0%,.
CCCC(=O)C1=C(NC(C)C(=O)O)CCCC1=O (stereo not given),.,.,3.6,.,-14.2%,.
N#CC1=C(N)SC(N)=C(C#N)C1c1ccnc2ccccc12,8.2%,15.6%,18.1,-7.9%,4.47µM*,0.5%
O=C1CSC(=S)N1c1cccnc1,14.8%,.,-1.8,2.3%,7.0%,-0.8%
CCOC(=O)c1ccccc1NC(=O)Cc1ccc(OC)c(S(=O)(=O)N2CCOCC2)c1,18.4µM*,7.6%,-0.8,-24.8%,-4.3%,-0.1%
O=C(/C=C\c1ccco1)Nc1nc(-c2ccc3ccccc3c2)cs1,14.6µM*,8.0%,-3.2,13.6%,?,3.1%
O=c1cc(-c2ccccc2Cl)oc2c([N+](=O)[O-])c(O)cc(O)c12,13µM*,-4.9%,-7.6,?,?,-2.8%
Cc1cccc(Nc2ccc(S(=O)(=O)N3CCOCC3)cc2[N+](=O)[O-])c1,-25.2%,-5.7%,-2.3,-10.2%,?,-0.2%
CCSc1nn(CC(=O)Nc2cccc(Cl)c2)c(N)c1S(=O)(=O)c1ccc(OC)cc1,18.4µM*,-3.0%,-4.2,?,?,-1.8%
CCn1nc(-c2ccccc2C)nc2c(=O)n(C)c(=O)nc1-2,2.5%,.,24.2,23.1µM*,.,.
O=C(CN1C(=O)NC(c2ccc(Cl)cc2)C2=C1COC2=O)Nc1ccc(F)c(Cl)c1 (stereo not given),.,.,.,.,7.94µM*,.
CC(=O)c1cccc(S(=O)(=O)NCC(=O)O)c1,.,.,-3.7,.,?,.
